Most compounds without a hit are left out; they make up all but 3.6% or so of the library.
Sm TGR inh: S. mansoni TGR enzyme inhibition; Q962Y6; purified TGR, DTNB reduction, TNB absorbance 405 nm; Potency, µM (titrated, usually from 114 µM), for the others: at the highest dose activity change, negative = inhibition, usual class: inhibitors; 3% of 360,000 active; AID 485364; also: nearly all actives have a fitted effect of over 60% in size
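First, TGR (20 nM dispensed) and NADPH were mixed with compound. Second, a 15 min room-temperature incubation followed. Third, further NADPH and then DTNB were added to start the reaction. Finally, TNB absorbance was monitored kinetically.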
AmpC detergent: inhibitors of E. coli AmpC beta-lactamase with detergent; P00811; AmpC hydrolysis of nitrocefin, absorbance 480 nm, 0.01% Triton; Potency, µM (titrated, usually from 114 µM), without a hit: top-dose activity change, negative = inhibition, hits mostly inhibitors; 0.041% of 370,000 active; AID 485294;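 also: 0% = no-compound wells and -100% = no-enzyme wells; nearly all actives have a fitted effect of over 25% in size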
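AmpC (5.3 nM in the dispensed reagent) in 20 mM phosphate pH 7.0 with 0.01% (detergent screen) or 0.0001% Triton X-100 was preincubated with compounds for 15 min at room temperature. Nitrocefin was then added from an 800 uM solution, and hydrolysis was followed at 480 nm.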
Giardia FBPA inh-1: inhibitors of Giardia lamblia fructose-1,6-bisphosphate aldolase; A8B2U2; Potency, µM (titrated, usually from 59.6 µM), for inactives: top-dose activity, negative = inhibition, most hits filed as inhibitors; 0.71% of 290,000 active; purified Giardia FBPA; also: nearly all actives have a fitted effect of over 55% in size
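Giardia FBPA (40 nM reagent) was preincubated 10 min at RT with compound (up to 57.5 uM final), then substrate plus GAPDH/TPI/NAD/arsenate coupling system with diaphorase/resazurin was added; resorufin fluorescence (525/598 nm) was read after 20 min.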
AmpC inh no detg: inhibitors of E. coli AmpC beta-lactamase without detergent | AmpC nitrocefin hydrolysis, absorbance 480 nm, 0.0001% Triton | Potency, µM (doses to about 57.1 µM), for inactives: at the highest dose activity change, negative = inhibition, hits mostly inhibitors | 0.52% of 330,000 active;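 also: plate controls were no compound for no effect and no enzyme for full effect; nearly all actives have a fitted effect of over 20% in size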
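20 mM phosphate pH 7.0 + 0.01% (detergent screen) or 0.0001% Triton X-100; 5.3 nM AmpC reagent; cpd preinc 15 min RT; nitrocefin (800 uM stock) to start; A480 q20 s × 4 min; Activity was normalised to no-enzyme and no-compound control wells.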
Giardia growth: blocks growth of Giardia lamblia trophozoites; shares compounds with Giardia FBPA inh-1; Giardia lamblia trophozoite growth inhibition; Potency, µM (titrated, usually from 57.5 µM), for the others: at the highest dose activity change, negative = inhibition, most hits filed as inhibitors; 5% of 1,500 active; AID 2785;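 also: trophozoites exposed to compound for 48 h at 37 °C; nearly all actives have a fitted effect of over 70% in size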
Mammalian tox: mammalian cytotoxicity of Giardia aldolase inhibitor hits. Potency, µM (doses to about 57.5 µM), for inactives: top-dose viability change, negative = toxicity, hits mostly inhibitors. shares compounds with Giardia FBPA inh-1. mammalian cell viability counter-screen, qHTS. 4% of 1,500 active;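 also: Chinese hamster ovary cells used as mammalian cytotoxicity surrogate; viability measured as cellular ATP by luminescence; compound exposure lasted 48 h before reading; nearly all actives have a fitted effect of over 60% in size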
Giardia FBPA inh-2: confirmation of Giardia fructose-bisphosphate aldolase inhibitors | shares compounds with Giardia FBPA inh-1 | purified Giardia aldolase enzyme activity, qHTS | Potency, µM (series often up to 57.5 µM), for the others: at the top dose activity change, negative = inhibition, usual class: inhibitors | 5% of 1,500 active | AID 2787; also: nearly all actives have a fitted effect of over 45% in size
Rabbit aldolase: selectivity test for Giardia aldolase inhibitors: rabbit aldolase; Rabbit muscle FBPA enzyme inhibition, selectivity counter-screen; shares compounds with Giardia FBPA inh-1; AID 2794; 4% of 1,500 active; Potency, µM (series often up to 57.5 µM), for inactives: at the highest dose activity, negative = inhibition, hits mostly inhibitors; also: nearly all actives have a fitted effect of over 60% in size
Target sequence (P00883 whole entry, looked up): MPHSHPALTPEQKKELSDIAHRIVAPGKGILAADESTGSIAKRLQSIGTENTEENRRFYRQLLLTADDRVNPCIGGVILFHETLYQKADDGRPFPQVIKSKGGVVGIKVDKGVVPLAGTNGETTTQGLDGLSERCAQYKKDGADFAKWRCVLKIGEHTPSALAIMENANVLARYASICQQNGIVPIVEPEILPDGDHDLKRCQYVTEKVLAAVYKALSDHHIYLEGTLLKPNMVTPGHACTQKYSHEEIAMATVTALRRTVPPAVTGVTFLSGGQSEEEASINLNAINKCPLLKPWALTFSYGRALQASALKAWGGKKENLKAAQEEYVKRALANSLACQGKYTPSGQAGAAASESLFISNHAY
GAPDH coupling: GAPDH inhibition flagged for Giardia aldolase hits. shares compounds with Giardia FBPA inh-1. GAPDH coupling enzyme counterscreen, biochemical, qHTS. Potency, µM (series often up to 57.5 µM), for the others: at the highest dose activity change, negative = inhibition, actives largely listed as inhibitors. 6% of 1,500 active. AID 2795; also: nearly all actives have a fitted effect of over 55% in size
An asterisk follows results filed as active; ? = inconclusive; . = no result given; [ ] = another dose, or the depositor's remark. Calls follow the shape of the dose curve; as a rule, active = well fitted curve in the direction sought with a large enough effect; inconclusive = small, poorly fitted or top-dose-only effect, or another doubt; inactive = no such curve, though single readings can be large; an effect the other way counts as inactive or inconclusive. Unless noted, % is scaled to controls: 0 for no effect and ±100 for the full control effect; potency is read from the fitted curve at half-maximal effect.

SMILES	Sm TGR inh	AmpC detergent	Giardia FBPA inh-1	AmpC inh no detg	Giardia growth	Mammalian tox	Giardia FBPA inh-2	Rabbit aldolase	GAPDH coupling
COc1ccccc1-n1c(-c2ccco2)n[nH]c1=S	-29%	-8%	14µM*	-18%	3%[10.4 µM]	6%	-3%	14%	-8%
COc1cc(/C=C2\SC(c3ccc(C)cc3)=NC2=O)cc(OC)c1O	-26%	7%	14µM*	9%	?	-7%	14µM*	?	?
COc1ccc(CNC(=O)C(c2ccco2)N(Cc2cccs2)C(=O)Cc2cccs2)cc1 (stereo unspecified)	?	?	-15%	-41%	.	.	.	.	.
OCC1OC(n2cnc3c(=S)nc[nH]c32)C(O)C1O (stereo unspecified)	.	.	4.5µM*	.	?	6.3µM*	2%	2%	-6%
COc1ccc(C(CC(=O)NCC(OC)OC)NS(=O)(=O)c2ccc(Cl)cc2)cc1 (stereo unspecified)	0%	?	8%	20%	.	.	.	.	.
COc1ccc2c(C)nc(Nc3nc(C)c(C)c(=O)[nH]3)nc2c1	12%	-12%	-6%	-14%	.	.	.	.	.
COC(=O)CCC(=O)OC1(C)C(=O)C2=CN(Cc3ccc4c(c3)OCO4)C(c3ccc(OC)cc3)=CC2=C(Br)C1=O (stereo unspecified)	.	.	-19%[12.9 µM]	.	.	.	.	.	.
CCN(CC)CC(=O)NN=C(c1ccccc1)c1ccccc1	15%	-12%	13%	15%	.	.	.	.	.
Cc1[nH]n(-c2ccccc2)c(=S)c1C=Nc1ccc([N+](=O)[O-])cc1	-25%	-6%	4.5µM*	-16%	-1%[38.3 µM]	-8%	-23%	35µM*	?
CCOc1cccc(C2c3c(-c4cc(C)ccc4O)n[nH]c3C(=O)N2Cc2ccco2)c1 (stereo unspecified)	6%	20%	.	.	.	.	.	.	.
CN(CC(=O)Nc1ccccc1Br)Cc1nc2ccccc2c(=O)[nH]1	2%	-18%	20µM*	-9%	-2%[10.4 µM]	-16%	0%	-7%	?
Cc1ccc(N=Nc2c(O)ccc3n[nH]nc23)cc1	32µM*	-8%	16µM*	-42%	?	-1%	?	-21%	-2%
CCOCCCn1c(=O)c2ccccc2n2c(=S)[nH]nc12	-4%	1%	13µM*	-16%	28%	5%	9%	18%	10%
COc1ccc(C2=Nn3c(nnc3-c3ccc(OC)c(OC)c3)SC2)cc1OC	.	.	1%	.	.	.	.	.	.
CCOC(=O)c1ccc(NC(=O)c2ccccc2[N+](=O)[O-])cc1	-4%	3%	-1%	-25%	.	.	.	.	.
CCn1cnc2cc(NCc3ccc(OC)cc3)ccc21	7%	-8%	-6%	-18%	.	.	.	.	.
Cc1ccc(-n2c(O)c(/C=C/C=Nc3ccccc3)c(=O)[nH]c2=O)cc1	1%	-6%	2%	-6%	.	.	.	.	.
COc1ccccc1-n1c(CNC(=O)c2ccco2)n[nH]c1=S	1%	4%	11µM*	-12%	52%	9%	2%	1%	13%
O=C(c1ccc(Br)cc1)N1CCN(Cc2ccccc2)CC1	-27%	?	-1%	39%	.	.	.	.	.
Cc1cc(O)cc(=O)n1Cc1ccco1	0%	-9%	-3%	-24%	.	.	.	.	.

Bioassay records deposited in PubChem BioAssay by National Center for Advancing Translational Sciences (NCATS).
